Assay results from PubChem BioAssay AID652054 (National Center for Advancing Translational Sciences (NCATS), 2013).
About 9,100 (2.5%) of roughly 360,000 compounds were called active. Inconclusive results (about 4%) are left out. This excerpt belongs to a sample that is enriched for actives. A number with no mark means an inactive call. Cut-off read from the data, not from the text of the source: active = max response below about -50%; inconclusive = no clear call, values can overlap the other calls; inactive = above that.

These molecules were tested against D(3) dopamine receptor (Homo sapiens) (UniProt P35462) (assay: qHTS of D3 Dopamine Receptor Antagonist: qHTS). Conditions: D3R cells, DiscoveRx beta-arrestin luminescence, antagonist mode; stronger effect = lower value.
From the text: D3 DARs represent a very important target for the treatment of several neuropsychiatric disorders. Indeed, one of the most promising therapeutic applications for the D3 DAR is in the area of addiction and related disorders. […] These findings have been observed with a number of addictive substances including cocaine, amphetamine, nicotine, and alcohol. […] Antagonism of the D3 DAR may also be therapeutic in the treatment of schizophrenia or psychosis. […] Since the D3 DAR is expressed in areas of the CNS associated with the control of mood and emotion, it has been hypothesized that selective antagonism of the D3 DAR may be effective in treating psychosis without inducing the motor side effects typically seen with D2 DAR antagonists.
This part of the project aims to discover novel antagonist.
NIH Chemical Genomics Center [NCGC]
NIH Molecular Libraries Probe Centers Network [MLPCN]
Assay Submitter (PI): David Sibley, NINDS
Freshly passaged cells are plated in 1536 well white, solid bottom plates at a density of 1500 cells/well in 3microl of complete media. After an overnight incubation at 37 degrees C in 5% CO2, cells are loaded with 23nl of test compound from the compound library (as well as dopamine controls) using a 1536 pintool and incubated at 37 degrees C for 90 minutes. Two microliters of DiscoveRx reagent is then added to all cells, and they are incubated for an additional 30 - 60 minutes at room temperature. Following incubation, luminescence is measured on a ViewLux CCD-based luminometer reader using a 20 sec exposure time.
% is set by controls: 0 for no effect and ±100 for the full control effect.

D(3) dopamine receptor (Homo sapiens), sequence (P35462 whole entry, looked up): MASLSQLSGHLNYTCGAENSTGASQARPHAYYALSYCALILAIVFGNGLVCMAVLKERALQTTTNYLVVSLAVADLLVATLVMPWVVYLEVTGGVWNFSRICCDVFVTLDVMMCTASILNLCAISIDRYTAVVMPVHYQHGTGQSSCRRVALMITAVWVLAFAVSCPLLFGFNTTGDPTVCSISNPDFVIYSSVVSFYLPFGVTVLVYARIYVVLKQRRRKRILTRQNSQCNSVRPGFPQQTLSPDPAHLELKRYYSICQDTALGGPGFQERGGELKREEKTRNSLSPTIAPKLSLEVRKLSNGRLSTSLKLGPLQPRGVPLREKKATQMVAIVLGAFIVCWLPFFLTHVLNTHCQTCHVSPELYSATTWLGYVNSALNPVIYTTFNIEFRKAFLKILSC

Compound | max response, negative = inhibition
CCOC(=O)[C@]12Cc3cc(OC)ccc3[C@H]1N(C(C)C)C(=O)c1ccccc12 | 0.502%
Cn1c(O)c(C(=Nc2ccc(F)cc2)c2ccccc2)c(=O)n(C)c1=O | -8.88%
CN(C)S(=O)(=O)c1cc(C(=O)N2CCC(C(=O)O)(c3ccccc3)CC2)ccc1Cl | -1.23%
Cc1ccc(CN2CCCC(C(=O)c3ccc4c(c3)OCO4)C2)cc1C (stereo not drawn) | -74.3% (active)
O=[N+]([O-])c1ccc(C2C3C(c4ccccc4)=NC4(CCCCC4)N32)cc1 (stereo not drawn) | 4.9%
COc1ccc(C(=O)C2CCCN(Cc3ccc(C)s3)C2)cc1OC (stereo not drawn) | 1.99%
Cc1cccc(-n2c(C)nc3cc(C(=O)N4CCC5(CC4)OCCO5)ccc32)c1 | -5.12%
CC(C)c1ccc(OCC(=O)N2CCCN(C)CC2)cc1 | -7.58%
COc1ccc(C2C=C(C)Oc3c2c(=O)oc2ccccc32)cc1OC (stereo not drawn) | 1.55%
CCn1cc(CN2CCCC(C(=O)c3cccc(C(F)(F)F)c3)C2)cn1 (stereo not drawn) | -84.1% (active)
CN1CCC(OC(=O)c2cccc(F)c2)CC1 | -13.8%
c1cc2c(cc1C1OCC3C(c4ccc5c(c4)OCO5)OCC13)OCO2 (stereo not drawn) | 1.57%
CCC1(CC(C)c2ccccc2)C(=O)NC(=O)NC1=O (stereo not drawn) | 6.61%
Cc1ccc(C2CN(C)CC2C(=O)c2ccc(F)cc2)cc1 (stereo not drawn) | -102% (active)
COC(=O)CN(CCCl)P1(=O)OCCCN1CCCl (stereo not drawn) | 9.55%
CCOC(=O)C(O)(c1ccc(NC(=O)c2ccco2)c(OC)c1)C(F)(F)F (stereo not drawn) | 44%
Cc1nc2nc(C)c(CCC(=O)N3CCC4(CC3)OCCO4)c(C)n2n1 | -10.8%
OC(Cn1c2ccccc2c2ccccc21)C[n+]1ccccc1 (stereo not drawn) | -9.75%
CC(=O)C1(O)CCC2C3CCC4=C(Cl)C(=O)CCC4(C)C3CCC21C (stereo not drawn) | -13.9%
Cc1ccc(-n2c(-c3ccc([N+](=O)[O-])cc3)nc3ccccc3c2=O)cc1 | 7.83%
CC(=O)OC1C2(CC3N4C(=O)C5(CO)SSC4(CC31O)C(=O)N5C)OC(C)C(C)(C)C2=O (stereo not drawn) | -98.1% (active)
O=c1[nH]c2ccccc2n1C1CCN(C(c2ccnc3ccccc23)c2nnnn2Cc2ccccc2)CC1 (stereo not drawn) | 9.58%
Cc1cc2ccccn2c1C(C[N+](=O)[O-])c1c(F)cccc1Cl (stereo not drawn) | -52.4% (active)
Fc1ccc(C2N3CCCN23)cc1 (stereo not drawn) | 17.3%

Compound | max response, negative = inhibition
COc1c(O)ccc2c1-c1c3c(cc4c1C(C2)N(C)CC4)OCO3 (stereo not drawn) | -20.5%
COc1cc(C(c2c(O)c3ccccc3oc2=O)c2c(C)n(C)n(-c3ccccc3)c2=O)ccc1O (stereo not drawn) | 9.1%
COC(=O)C[C@H]1CC[C@H]2NC[C@@H](O)COC[C@@H]2O1 | 0.0579%
O=C(COC(=O)Cc1ccccc1)Nc1ccc(F)cc1 | 6.49%
COc1ccccc1CN1CCN(C(=O)Cc2ccccc2)CC1 | -24%
Oc1cc2c(cc1CN1CCN(c3ccccc3)CC1)OCO2 | -71.5% (active)
CC(C)Oc1cccc(C(=O)C2CCCN(C3CCOCC3)C2)c1 (stereo not drawn) | -5.82%
O=C1C2CCN(CC2)C1(CO)CO | 5.89%
Clc1ccc2nc3c(c(-c4ccccc4)c2c1)CNCC3 | -1.49%
C[C@H]1CN([C@@H](C)CO)C(=O)CCCn2nncc2CO[C@H]1CN(C)C(=O)Oc1cccc2ccccc12 | 27%
CCC(=O)OC(Cc1ccccc1)(c1ccccc1)C(C)CN(C)C (stereo not drawn) | -66% (active)
C=CCN1C(=O)NC(=O)/C(=C/c2ccc(OCC(=O)Nc3ccc(C)cc3)cc2)C1=O | -2.43%
Cc1ccsc1C(=O)C1CCCN(Cc2ccc(O)cc2)C1 (stereo not drawn) | -22.3%
O=C(O)C1CSC(c2cccnc2)N1 (stereo not drawn) | -75.1% (active)
c1ccc(C(CN2CCCCC2)c2ccccc2)cc1 | 5.85%
CC(=O)NC(=O)NC(C)Cc1ccccc1 (stereo not drawn) | 0%
CCOC(=O)C1CN(C)CCC1=O (stereo not drawn) | -50.3% (active)
CSc1ccc(C(=O)C2CCCN(Cc3ccn[nH]3)C2)cc1 (stereo not drawn) | 2.56%
O=C1NCN(c2ccccc2)C12CCN(C(c1cccs1)c1nnnn1C1CCCCC1)CC2 (stereo not drawn) | -8.63%
O=P(OC1=CCCCC1)(c1ccccc1)c1ccccc1 | 16.2%
CN1CCN(C(=O)COc2ccc(C(C)(C)C)cc2Br)CC1 | 0%
CC(C)CN1Cc2cc(N3CCCCC3)ccc2-n2nncc2C1 | -13.6%
COc1ccc(N=Cc2c(O)n(C)c(=O)[nH]c2=O)cc1 | -8.25%
C[C@]12CCC3C(CC[C@H]4[C@H](O)[C@H](O)CC[C@]34C)C1CC[C@@H]2O (stereo partly drawn) | 2.6%
